{"source": "ChEMBL document CHEMBL1201862", "about": "“PubChem BioAssay data set” (2004)", "note": "Several values for one entry are separate records, joined by “and”; a condition that tells them apart may be missing. Identical values can stand only once. About 2,100 (0.53%) of roughly 400,000 compounds were called active. About 14% were inconclusive and are not listed. The sample holds actives, similar compounds and a random draw of the others, so the mix is not that of the screen. How the calls were made is not given here.", "data": [{"molecular_target": "Ataxin-2 (Homo sapiens) (UniProt Q99700)", "sequence (Q99700 whole entry)": "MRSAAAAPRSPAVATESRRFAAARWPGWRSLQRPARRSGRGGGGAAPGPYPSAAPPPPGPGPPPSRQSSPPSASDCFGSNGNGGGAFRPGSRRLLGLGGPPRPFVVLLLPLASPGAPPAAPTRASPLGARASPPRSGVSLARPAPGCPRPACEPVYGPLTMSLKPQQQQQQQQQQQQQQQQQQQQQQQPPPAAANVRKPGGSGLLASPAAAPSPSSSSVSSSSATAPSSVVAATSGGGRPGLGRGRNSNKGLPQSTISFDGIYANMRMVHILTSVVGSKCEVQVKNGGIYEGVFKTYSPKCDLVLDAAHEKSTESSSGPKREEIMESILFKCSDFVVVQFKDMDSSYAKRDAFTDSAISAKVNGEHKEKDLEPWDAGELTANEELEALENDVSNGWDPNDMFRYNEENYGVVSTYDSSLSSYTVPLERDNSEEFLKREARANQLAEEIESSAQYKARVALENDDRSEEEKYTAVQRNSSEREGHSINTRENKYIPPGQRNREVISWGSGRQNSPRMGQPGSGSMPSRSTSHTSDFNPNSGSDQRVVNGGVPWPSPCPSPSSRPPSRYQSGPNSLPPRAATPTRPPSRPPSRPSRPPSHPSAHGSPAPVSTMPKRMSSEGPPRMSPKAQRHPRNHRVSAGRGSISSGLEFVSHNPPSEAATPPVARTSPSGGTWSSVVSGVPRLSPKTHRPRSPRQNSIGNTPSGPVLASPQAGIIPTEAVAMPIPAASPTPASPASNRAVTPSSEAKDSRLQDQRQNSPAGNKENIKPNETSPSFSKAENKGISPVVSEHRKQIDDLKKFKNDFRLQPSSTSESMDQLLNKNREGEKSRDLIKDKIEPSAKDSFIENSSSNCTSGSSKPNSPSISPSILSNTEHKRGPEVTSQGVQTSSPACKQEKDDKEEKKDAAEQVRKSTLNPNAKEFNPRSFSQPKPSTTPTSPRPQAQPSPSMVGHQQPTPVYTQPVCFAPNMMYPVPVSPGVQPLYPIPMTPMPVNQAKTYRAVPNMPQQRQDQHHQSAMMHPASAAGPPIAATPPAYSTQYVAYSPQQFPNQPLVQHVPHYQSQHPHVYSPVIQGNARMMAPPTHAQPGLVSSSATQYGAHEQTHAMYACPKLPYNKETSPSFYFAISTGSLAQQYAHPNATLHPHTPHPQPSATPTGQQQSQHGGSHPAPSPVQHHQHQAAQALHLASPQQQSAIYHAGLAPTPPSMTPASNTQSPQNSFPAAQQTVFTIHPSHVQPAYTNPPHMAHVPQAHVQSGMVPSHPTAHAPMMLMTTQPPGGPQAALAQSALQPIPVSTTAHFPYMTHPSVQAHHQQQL", "assay": "qHTS for Inhibitors of ATXN expression.", "type": "functional", "values": [{"smiles": "CN1Cc2c(N3CCOCC3)nc3sc(C(=O)c4ccc(Br)cc4)c(N)c3c2CC1(C)C", "Potency": "inactive"}, {"smiles": "CC1C(=O)C(C)C(c2cc(Cl)ccc2O)NC1c1cc(Cl)ccc1O", "note": "(centres undefined)", "Potency": "39.8 µM (active)"}, {"smiles": "CCCCOc1ccc(Br)cc1/C(C)=N/NC1=NCCN1", "Potency": "22.4 µM (active)"}, {"smiles": "O=c1oc2cc(O)ccc2cc1-c1ccc(F)cc1", "Potency": "inactive"}, {"smiles": "CCCn1nc(NC(=O)CC)c2cc3cccc(C)c3nc21", "Potency": "inactive"}, {"smiles": "Cc1cc(C)c(C(=O)Nc2ccccc2)c(CC(C)(C)C(=O)O)c1", "Potency": "inactive"}, {"smiles": "CC1=C(C(=O)N2CCCC(C(=O)c3cccc(C(F)(F)F)c3)C2)OCCO1", "note": "(centres undefined)", "Potency": "inactive"}, {"smiles": "Cc1ccc2oc(=O)c3cnn(CC(=O)Nc4ccccc4N4CCN(C)CC4)c3c2c1", "Potency": "7.08 µM (active)"}, {"smiles": "O=S(=O)(O)c1cc(O)c(N=Nc2ccc(O)cc2O)c2ccccc12", "Potency": "22.4 µM (active)"}, {"smiles": "CC(Oc1ccccc1Cl)C(=O)Nc1ccc(S(=O)(=O)N2CCCC2)cc1", "note": "(centres undefined)", "Potency": "35.5 µM (active)"}, {"smiles": "O=C(O)/C=C\\C(=O)Nc1ccc(OC(F)F)cc1", "Potency": "inactive"}, {"smiles": "Nc1c(C(=O)Nc2ccccc2F)sc2nc(-c3ccco3)ccc12", "Potency": "inactive"}, {"smiles": "Cc1nc(NC(=O)/C=C/c2ccccc2)sc1C(=O)Nc1ccc(Cl)cc1", "Potency": "39.8 µM (active)"}, {"smiles": "Cc1ccc(Cn2c(=N)c(C(=O)NCC3CCCO3)cc3c(=O)n4cccc(C)c4nc32)cc1", "note": "(centres undefined)", "Potency": "inactive"}, {"smiles": "O=C(NC1CC1)c1cc(-c2ccc(Br)cc2)nc2ccccc12", "Potency": "inactive"}, {"smiles": "Cc1cc(Nc2cccc(Cl)c2)nc2ccc(NC(=O)COc3ccc(Cl)cc3)cc12", "Potency": "inactive"}, {"smiles": "O=C(Nc1ccccc1C(=O)Nc1ccccc1C(=O)O)c1ccccc1", "Potency": "inactive"}, {"smiles": "CCN(CC)CCOc1ccc(/C(=C(/Cl)c2ccccc2)c2ccccc2)cc1", "Potency": "35.5 µM (active) and 17.8 µM (active)"}, {"smiles": "NNC(=O)c1oc2nc(-c3ccccc3)cc(-c3ccco3)c2c1N", "Potency": "inactive"}, {"smiles": "COc1ccc(NC(=O)CSc2nnc(C)n2C2CC2)cc1S(=O)(=O)N1CCOCC1", "Potency": "inactive"}, {"smiles": "CC(C)C(=O)Nc1ccc(S(=O)(=O)Nc2nccc(/C=C/c3ccccc3)n2)cc1", "Potency": "inactive"}, {"smiles": "CC(C)=CC(=O)N1CCC(N2CCC(C(=O)N3CCOCC3)CC2)CC1", "Potency": "inactive"}, {"smiles": "CSc1nc(N2CCOCC2)nc2ccc(C)cc12", "Potency": "inactive"}, {"smiles": "C#CCN(C[C@H]1[C@H](OC(=O)NC2CCCC2)[C@H](OC(=O)NC2CCCC2)C[C@@H](C(=O)OC)[C@H]1C(=O)OC)S(=O)(=O)c1ccc(C)cc1", "Potency": "39.8 µM (active)"}, {"smiles": "Cc1ccsc1/C=C1\\Oc2cc(O)ccc2C1=O", "Potency": "inactive"}, {"smiles": "NCCNc1ccc(C(=O)N2c3ccccc3Sc3ccccc32)cc1[N+](=O)[O-]", "Potency": "14.1 µM (active)"}, {"smiles": "Cc1cccn2c(=O)c3cc(S(=O)(=O)c4ccccc4)c(=N)n(Cc4ccco4)c3nc12", "Potency": "inactive"}, {"smiles": "CCCCCC(=O)N1C[C@H](n2cc(COC(=O)c3ccccc3)nn2)[C@@H](O)C[C@@H]1c1ccc(Cl)cc1", "Potency": "39.8 µM (active)"}, {"smiles": "CC(=O)c1ccc(/C=C/c2nc3ccccc3n2C)o1", "Potency": "inactive"}, {"smiles": "C#CC(=O)N(c1ccc(OC)cc1OC)C(C(=O)NC1CCCC1)c1cccs1", "note": "(centres undefined)", "Potency": "2.12 µM (active)"}, {"smiles": "Oc1ccc(NCc2ccccc2OCc2ccccc2)cc1", "Potency": "39.8 µM (active)"}, {"smiles": "CCNC(=S)N/N=C/c1sc(N2CCCCC2)nc1-c1cccs1", "Potency": "inactive"}, {"smiles": "COc1ccc(N2CCN(C(=O)COC(=O)CCc3ccccc3)CC2)cc1", "Potency": "inactive"}, {"smiles": "COc1ccc(CCNC(=O)Cc2c(C)c3ccc(O)c(C)c3oc2=O)cc1OC", "Potency": "inactive"}, {"smiles": "C[C@H](O)[C@@H]1CN2CCc3c([nH]c4ccccc34)[C@@H]2C[C@@H]1N(C)C(=O)OCc1ccccc1", "Potency": "inactive"}, {"smiles": "CN1CCN(C2Cc3ccccc3Sc3ccc(Cl)cc32)CC1", "note": "(centres undefined)", "Potency": "22.4 µM (active) and 28.2 µM (active)"}, {"smiles": "Cc1ccc(Nc2nc(-c3ccccc3)c(CC(=O)O)s2)cc1", "Potency": "inactive"}, {"smiles": "COc1ccc(CC(=O)Nc2sc3c(c2C(=O)Nc2cccc(Cl)c2)CCCCC3)cc1", "Potency": "28.2 µM (active)"}, {"smiles": "Cc1ccnc(NC(=O)c2ccccc2NC(=O)c2ccc(Cl)cc2Cl)c1", "Potency": "inactive"}, {"smiles": "Cc1cc(O)c(C(=O)/C=C/c2ccccc2)c(=O)o1", "Potency": "inactive"}, {"smiles": "O=C(NCc1ccco1)c1cc2ccc(O)cc2oc1=O", "Potency": "inactive"}, {"smiles": "CCN(CC)c1ccc(/C=N/NC(=S)NCc2ccc(OC)cc2)cc1", "Potency": "inactive"}, {"smiles": "CCc1cc2cc(C)ccc2nc1SCC(=O)NC1CCCC1", "Potency": "inactive"}, {"smiles": "Cc1cc(C)c2c(N)c(C(=O)N/N=C/c3cccs3)sc2n1", "Potency": "inactive"}, {"smiles": "COc1ccccc1N1CCN(c2nc(CNC(=O)c3ccc4c(c3)OCO4)nc3ccccc23)CC1", "Potency": "28.2 µM (active)"}, {"smiles": "CCN(CC)S(=O)(=O)c1ccc2c(c1)N(CC(=O)N1CCN(c3cccc(C)c3)C(C)C1)C(=O)CO2", "note": "(centres undefined)", "Potency": "35.5 µM (active)"}, {"smiles": "CCc1ccc(/C(C)=N/NC(=O)c2ccc(-n3cnnn3)cc2)cc1", "Potency": "inactive"}, {"smiles": "COc1ccc2c(Cl)c(C(=O)NN3CCN(C)CC3)sc2c1", "Potency": "inactive"}, {"smiles": "COc1ccc(Oc2ccc(/C=C/C(=O)c3cccc(OC)c3)cc2[N+](=O)[O-])cc1", "Potency": "39.8 µM (active)"}, {"smiles": "CC(C)(C)c1ccc(C(=O)N2CCC(=O)N([C@H](COCc3ccccc3)Cc3ccccc3)CC2)cc1", "Potency": "35.5 µM (active)"}, {"smiles": "COc1ccccc1CC(=O)NC(=O)c1ccccc1O", "Potency": "inactive"}, {"smiles": "COc1ccc([N+](=O)[O-])cc1NC(=O)CC(c1ccccc1)c1ccccc1", "Potency": "inactive"}, {"smiles": "COc1cccc(Cc2nc3ccccc3nc2SCC(=O)NCCc2ccccc2)c1", "Potency": "35.5 µM (active)"}, {"smiles": "CCN(CC(=O)Nc1ccccc1OC)C(=O)c1ccccc1Sc1ccccc1C#N", "Potency": "inactive"}, {"smiles": "CCCn1c(=N)c(C(=O)NCc2ccco2)cc2c(=O)n3cc(C)ccc3nc21", "Potency": "inactive"}, {"smiles": "CCOC(=O)c1cc2c(=O)n3ccccc3nc2n(C)/c1=N\\C(=O)c1c(-c2c(F)cccc2Cl)noc1C", "Potency": "inactive"}, {"smiles": "Cc1ccc(-n2c(S)nnc2Cn2c(C)nc3ccccc32)cc1", "Potency": "inactive"}, {"smiles": "O=S(=O)(CCc1ccncc1)Cc1ccc2c3c(cccc13)CC2", "Potency": "inactive"}, {"smiles": "Cc1ccc2c(c1)-c1c(cnn1CC(=O)N(Cc1ccco1)C1CCCCC1)CO2", "Potency": "37.7 µM (active)"}, {"smiles": "Cc1ccc(-n2ncc3c(NCCCN(C)C)ncnc32)cc1Cl", "Potency": "39.8 µM (active)"}, {"smiles": "Cc1ccc(Nc2nc(-c3ccc(O)cc3O)cs2)nc1", "Potency": "44.7 µM (active)"}, {"smiles": "N#C/C(=C(/O)COC(=O)COc1cccc(Br)c1)c1nc2ccccc2[nH]1", "Potency": "22.4 µM (active)"}, {"smiles": "Cc1ccccc1C(=O)Nc1cc(C(F)(F)F)ccc1-n1cncn1", "Potency": "inactive"}, {"smiles": "COCCCn1c(=N)c(C(=O)NCc2cccnc2)cc2c(=O)n3cc(C)ccc3nc21", "Potency": "inactive"}, {"smiles": "Cc1c(C=O)c(C=O)c(C)n1Cc1ccccc1", "Potency": "35.5 µM (active)"}, {"smiles": "Cc1ccc(/C=N/n2c(S)nnc2-c2ccccn2)o1", "Potency": "inactive"}, {"smiles": "COc1ccc(CCNc2ccc(C(CC(N)=O)NC(=O)c3ccc(Br)cc3)cc2[N+](=O)[O-])cc1", "note": "(centres undefined)", "Potency": "31.6 µM (active)"}, {"smiles": "COc1cc(/C=C(\\C#N)c2ccccn2)ccc1OCc1ccccc1", "Potency": "inactive"}, {"smiles": "CCOc1ccc(CCNC(=O)Cn2ncn3nc(-c4ccc(OC)cc4)cc3c2=O)cc1OCC", "Potency": "inactive"}, {"smiles": "Cc1cc(=O)oc2c3c(ccc12)OCN(Cc1ccc(Cl)cc1)C3", "Potency": "inactive"}, {"smiles": "O=C(Cc1cc(=O)oc2cc(O)ccc12)NC(Cc1ccc(Cl)cc1)C(=O)O", "note": "(centres undefined)", "Potency": "inactive"}, {"smiles": "O=C(O)c1cc(Sc2ccc(Br)cc2)nc2ccccc12", "Potency": "inactive"}, {"smiles": "Cc1nnc(NC(=O)CSc2nnc(-c3ccco3)n2C(C)C)s1", "Potency": "inactive"}, {"smiles": "Cc1cc(NC(=O)CNCC(c2ccccc2)N(C)C)c([N+](=O)[O-])cc1C", "note": "(centres undefined)", "Potency": "inactive"}, {"smiles": "CS(=O)(=O)Nc1nc2n(n1)C(c1ccccc1)C=C(c1ccc(Br)cc1)N2", "note": "(centres undefined)", "Potency": "inactive"}, {"smiles": "COc1ccc(C(=O)C2CCCN(C(=O)c3csc(SC)n3)C2)cc1F", "note": "(centres undefined)", "Potency": "inactive"}, {"smiles": "CCN(Cc1ccncc1)C(=S)Nc1ccccc1C", "Potency": "inactive"}, {"smiles": "CCn1cc(C2C3=C(O)CCCC3=NC(C)=C2C(=O)Nc2ccc(Br)cn2)c(C)n1", "note": "(centres undefined)", "Potency": "inactive"}, {"smiles": "COc1cccc(-c2cc(C(=O)N/N=C/c3cccc(OC)c3OC)c3ccccc3n2)c1", "Potency": "inactive"}, {"smiles": "N=C(NOC(=O)c1cnn(-c2ccccc2)c1C(F)(F)F)c1cc(C(F)(F)F)cc(C(F)(F)F)c1", "Potency": "inactive"}, {"smiles": "S=C(Nc1ccc(Cl)c(Cl)c1)NC1CCN(Cc2ccccc2)CC1", "Potency": "28.2 µM (active)"}, {"smiles": "N#C/C(=C\\c1ccccc1C(=O)O)c1nc2ccccc2[nH]1", "Potency": "inactive"}, {"smiles": "COC(CN(C)C(=O)c1cn(C)c2ccc(S(=O)(=O)N(C)C3CCCCC3)cc2c1=O)OC", "Potency": "inactive"}, {"smiles": "Cc1cc2nc3c(=O)n(C4CCCCC4)c(=O)[nH]c3nc2cc1N", "Potency": "inactive"}, {"smiles": "CCCn1nc(NC(=O)c2ccco2)c2cc3cc(C)ccc3nc21", "Potency": "inactive"}, {"smiles": "COc1ccc(C(=O)NCC(=O)OCC(=O)NCc2ccco2)cc1", "Potency": "inactive"}, {"smiles": "O=C(Cc1ccc(Cl)cc1)NCCc1ccc(F)cc1", "Potency": "inactive"}, {"smiles": "CN(C)C(CNc1ccc(S(C)(=O)=O)cc1[N+](=O)[O-])c1ccccc1", "note": "(centres undefined)", "Potency": "inactive"}, {"smiles": "O=C(NC1CCN(Cc2ccccc2)CC1)c1ccc(Cn2c(=S)[nH]c3ccc(N4CCOCC4)cc3c2=O)cc1", "Potency": "inactive"}, {"smiles": "O=C(NCCN1CCCOC1=O)C(=O)NCCN1CCCOC1=O", "Potency": "inactive"}, {"smiles": "O=C(Nc1cccc(NC(=O)c2cc([N+](=O)[O-])ccc2Cl)n1)c1cc([N+](=O)[O-])ccc1Cl", "Potency": "22.4 µM (active)"}, {"smiles": "CC(C)CN(CC(C)C)CC(O)Cn1cc(/C=C/C(=O)c2ccccc2)c2ccccc21", "note": "(centres undefined)", "Potency": "inactive"}, {"smiles": "Cc1csc(NC(=O)c2cc3c(s2)-c2ccccc2OC3)n1", "Potency": "inactive"}, {"smiles": "Cc1c2ccccc2nc2ccccc12", "Potency": "inactive"}, {"smiles": "Nc1cccc2c1C(=O)N(CCOc1ccccc1F)C2=O", "Potency": "inactive"}, {"smiles": "CN(C)c1ccc(C=Cc2nccc3ccccc23)cc1", "Potency": "inactive"}, {"smiles": "N#C/C(=C/c1cccn1-c1cccc(C(=O)O)c1)c1ccc(F)cc1", "Potency": "inactive"}, {"smiles": "C/C(=N\\NC(=S)NCCc1ccccc1)c1ccc(Cl)cc1Cl", "Potency": "inactive"}, {"smiles": "COc1ccc(-c2nc(CN3CCC(C(=O)NC4CCCc5ccccc54)CC3)c(C)o2)cc1OC", "note": "(centres undefined)", "Potency": "inactive"}, {"smiles": "O=C(O)CSc1nnc(-c2cccc(S(=O)(=O)N3CCOCC3)c2)n1-c1ccc(F)cc1", "Potency": "inactive"}, {"smiles": "COC(=O)C1=C(C)N(Cc2ccccc2)C(NCC(C)C)=N[C@H]1c1cccc(F)c1", "Potency": "31.6 µM (active)"}, {"smiles": "CCN(CC)c1ccc(/C=N/NC(=O)c2nnn(-c3nonc3N)c2-c2ccc(C)cc2)cc1", "Potency": "inactive"}, {"smiles": "Cc1ccc2[nH]c3c(c2c1)SC(C)(C)CC3=O", "Potency": "inactive"}, {"smiles": "C=CCn1c(S)nnc1-c1oc2nc(-c3ccccc3)cc(-c3ccccc3)c2c1N", "Potency": "inactive"}]}]}
